From PubChem
Most compounds without a hit are left out; they make up all but 3.9% or so of the library.
WT yeast gro inh: growth inhibition of WT strain, primary screen, mitochondrial fusion inhibitor project, WT and mutant strains, chemical genetic | 190,000 compounds, 2.1% hits | mitochondrial fusion phenotypic screen | AID 1362, 2008 | inhibition, % at 10 µM; in the data active = inhibition above about 58%; tested in S. cerevisiae
PHOSPHO1 block: PubChem AID 1565; Phosphoethanolamine/phosphocholine phosphatase (Homo sapiens), Q8TCT1; recombinant PHOSPHO1, absorbance phosphatase assay; inhibition, % at 13.3 µM; 290,000 compounds, 1.1% hits; in the data active = inhibition above about 60%
Target sequence (Q8TCT1 whole entry, looked up): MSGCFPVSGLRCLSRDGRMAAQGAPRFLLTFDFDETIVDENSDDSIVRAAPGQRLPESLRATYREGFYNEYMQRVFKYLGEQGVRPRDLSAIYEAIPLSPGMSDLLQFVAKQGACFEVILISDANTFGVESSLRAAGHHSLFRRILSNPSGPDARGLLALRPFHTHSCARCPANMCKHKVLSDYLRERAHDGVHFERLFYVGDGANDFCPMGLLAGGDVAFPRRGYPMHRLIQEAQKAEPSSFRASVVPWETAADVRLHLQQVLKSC
SKKanGAS inh: S. pyogenes SKKanGAS growth inhibitors in kanamycin, primary screen, streptokinase expression inhibitor project, SKKanGAS strain, BacTiter-Glo luminescence. AID 1662, 2009. 300,000 compounds, 1.3% hits. 6 h. inhibition, % at 7.5 µM;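 active = mean replicate score, as percent of positive control median, at least 50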;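 note: strain carries kanamycin resistance gene driven by streptokinase promoter and grows in 40 µg/ml kanamycin; loss of luminescence reflects streptokinase promoter inhibition or plain growth inhibition; 0% = median of DMSO wells and 100% = positive control at its reference dose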
Rtt109 Vps75: inhibitors of C. albicans Rtt109/Vps75 HAT, primary screen, biochemical, ThioGlo CoA-SH fluorescence, plate reader; Histone acetyltransferase RTT109 (Candida albicans (strain SC5314 / ATCC MYA-2876)), …; 330,000 compounds, 0.16% hits; purified Rtt109/Vps75, 4 h; inhibition, % at 34.9 µM;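 active = inhibition of at least 50% in every replicate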
TPT1 inh: Candida albicans TPT1 enzyme inhibitors, primary screen, biochemical, fluorescence polarization. tRNA 2'-phosphotransferase TPT1 (Candida albicans SC5314). 300,000 compounds, 0.81% hits. inhibition, % at 5 µM. recombinant caTPT1, FP RNA substrate dephosphorylation;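 active = inhibition above the mean of all tested compounds plus 3 SD, set per screening campaign, cut at about 24% in these data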;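 note: plate controls were DMSO alone for no effect and ferristatin control at 100 nM for full effect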
Platelet DG rel: inhibitors of platelet dense granule secretion, primary screen, cell-based, MLPCN, human platelets; human platelet-rich plasma, SFLLRN dense granule ATP release, luminescence; inhibition, %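 (compounds screened at 7.5 µM in platelet-rich plasma)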; 300,000 compounds, 0.22% hits; AID 1663, 2009;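 active = mean replicate score, as percent of positive control, at or above 50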
An asterisk follows results filed as active; ? = inconclusive; . = no result given.

SMILES	WT yeast gro inh	PHOSPHO1 block	SKKanGAS inh	Rtt109 Vps75	TPT1 inh	Platelet DG rel
O=C(c1cc(C2CC2)nn1-c1ccccc1)N1CCN(S(=O)(=O)c2cccc(F)c2)CC1	.	.	.	16	.	.
COC(=O)Cc1cn(-c2ncc(C(F)(F)F)cc2Cl)c2ccccc12	84*	5	13	2	-1	11
Cc1cc(C)cc(NC(=O)c2ccc(N3C(=O)C4CCCCC4C3=O)cc2)c1 (centres undefined)	.	19	10	1	-4	-11
O=C(NN=Cc1ccccc1C(=O)O)c1ccc(NS(=O)(=O)c2cccs2)cc1	.	.	.	-5	.	.
CN1CCN(Cc2ccc(Sc3ccc(Cl)cc3)c([N+](=O)[O-])c2)CC1	86*	53	-4	.	-3	-1
NS(=O)(=O)c1cc(C(=O)OCC(=O)N2CCOCC2)ccc1Cl	.	31	2	-15	2	14
COc1nc(Nc2nc3ccccc3c(=O)[nH]2)nc2ccc(C)cc12	.	-12	85*	0	-3	8
COc1cnc(-c2ccccn2)nc1Sc1ccc(F)cc1	68*	33	56*	0	-4	1
Cc1cc(=O)n2[nH]c(-c3ccc(F)cc3)cc2n1	60*	1	8	1	4	1
CC1=NN(C(N)=S)C(=O)C1N=Nc1ccc(S(N)(=O)=O)cc1 (centres undefined)	.	36	0	22	3	-1
COc1ccc(OCC(=O)N2CCN(c3nnc(-c4ccc(C)cc4)c4ccccc34)CC2)cc1	.	51	48	-10	6	-5
COc1ccc(N2CC(C(=O)NCc3n[nH]c(=O)c4ccccc34)CC2=O)cc1 (centres undefined)	.	.	-3	-2	.	3
O=C(CCN1C(=O)NC2(CCCC2)C1=O)Nc1cccc(S(=O)(=O)N2CCOCC2)c1	.	.	.	11	.	.
CCOc1ccc(C(=O)NC(=S)Nc2cccc(NC(=O)c3ccco3)c2)cc1[N+](=O)[O-]	-8	-11	65*	?	-1	-2
Cc1ccccc1-c1nnc(SCC(=O)NC2CCCC2)n1C	.	.	-5	1	1	18
Cc1ccc(C2Oc3ccccc3C3=C2C(c2cccs2)n2ncnc2N3)cc1 (centres undefined)	-18	30	100*	-6	0	-4
Cc1cc(NCc2ccccn2)n2ncc(-c3ccccc3)c2n1	.	28	66*	-5	2	-3
NC(=O)N/N=C(/CCCCCC/C(=N\NC(N)=O)c1ccccc1)c1ccccc1	.	32	53*	.	0	-5
Cc1cc(OCC(=O)NNC(=O)c2cccnc2)cc(C)c1Cl	.	26	.	-3	.	.
Cc1ccccc1C(N)=O	.	.	.	3	.	.
Nc1ccn(CC(=O)NCc2ccc3[nH]ccc3c2)c(=O)n1	.	.	.	3	.	.
Cc1ccc(S(=O)(=O)NCc2ccco2)c(C)c1C	74*	1	1	19	0	0
CCNc1nc(CSc2ccccc2)nc2sc(C)c(C)c12	67*	-12	-3	1	0	15
N#C/C(=C\c1c[nH]c2ccc(Br)cc12)c1ccccn1	.	47	51*	-1	-1	9
O=C(Nc1ccc(Br)c(C(F)(F)F)c1)c1ccc(C(F)(F)F)cc1	.	-11	106*	.	-1	-2
SMILES	WT yeast gro inh	PHOSPHO1 block	SKKanGAS inh	Rtt109 Vps75	TPT1 inh	Platelet DG rel
Clc1ccccc1Sc1ccc(-c2ccccn2)s1	.	25	62*	.	4	-7
CC1CCN(C(=O)CSc2nc3c(c(=O)n2C)SC(C)C3)CC1 (centres undefined)	.	37	1	0	-3	16
O=CNC1(c2ccccc2)CCCCC1	.	.	.	-2	.	.
O=C(Nc1nnc(SCc2ccccc2Cl)s1)C1COc2ccccc2O1 (centres undefined)	60*	2	69*	12	-2	-2
O=C(OCC(O)COC(=O)c1cccnc1)c1cccnc1	.	37	1	-1	2	1
CN(c1ccc(C(=O)Nc2ccc3c(c2)OCO3)cc1)S(C)(=O)=O	.	43	3	51*	-1	83*
CCC(=O)Oc1ccc(-c2nc(-c3cccnc3)no2)cc1	-1	21	56*	-2	2	81*
C=C1C(=O)C=C2CN(C(=O)c3ccccc3)[C@@](Cc3ccc(F)cc3)(C(=O)OC)[C@@H]12	74*	4	-9	12	8	5
COc1ccc(C(Nc2cc(C)ccn2)c2ccc3ccc(C)nc3c2O)cc1 (centres undefined)	.	-21	61*	8	2	7
COc1cc(C(=O)NNC(=O)COc2ccc(Cl)cc2)ccc1OCC(=O)N1CCOCC1	.	.	.	-6	.	.
CSCCC(NC(=O)c1cccc(C)c1)C(=O)Nc1sccc1C(N)=O (centres undefined)	.	19	-6	10	2	-6
Nc1nc(-c2ccccc2)c(-c2ccccc2)s1	3	8	8	-7	-2	-1
Cc1cccc(N2CCN(C(=O)c3cc4c(C)nc5ccccc5c4o3)CC2)c1C	67*	.	.	.	.	.
O=C1NC2(CCN(Cc3ccccc3)CC2)Oc2ccccc21	2	2	-3	-1	2	-4
Cc1cccc(CCNC(=O)C2CCCN(c3cnccn3)C2)c1 (centres undefined)	.	30	-7	-3	-2	1
CC(C)Cn1c(=O)c(C(=O)Nc2ccccc2S(N)(=O)=O)c(O)c2ccccc21	73*	13	?	-7	-3	0
CNC(=O)c1[nH]cnc1C(=O)Nc1ccccc1	.	.	.	4	.	.
CCOC(=O)C1=NN(c2ccc(C)cc2)C2(S1)SC(C(C)=O)=C(C)N2c1ccccc1 (centres undefined)	16	-27	11	3	1	1
CCOC(=O)CN(C)C(=O)CCc1nnc(-c2ccsc2)o1	59*	-9	-3	-1	-1	2
CC(=O)Nc1ccc(NC(=O)C(C)n2nc(C)c([N+](=O)[O-])c2C)cc1 (centres undefined)	2	39	-2	0	2	4
COc1cc(NC(=O)[C@H](C)NC(=O)N2CCn3c2nc2ccccc23)cc(OC)c1	.	44	2	-4	1	-9
COc1ccc2c(c1)CCc1c-2n[nH]c1C(=O)O	72*	3	.	12	4	.
Cc1nnc(-n2ncc(C#N)c2N)c2nn(-c3cccc(Cl)c3)c(C)c12	-18	-35	-9	-2	8	2
